Measured values published in PubChem BioAssay AID1347416 (National Center for Advancing Translational Sciences (NCATS), 2020).
The campaign covered roughly 4,100 compounds. About 1,600 (39%) were called active. Roughly 25% stayed inconclusive and do not appear here. This is one part of the list. Values without a mark were called inactive. Calls come from the whole dose curve; as a rule, active = well fitted inhibition curve with a large enough effect; inconclusive = small, poorly fitted or top-dose-only effect; inactive = no such curve, though single readings can be large or run the other way.

experiment: qHTS Validation assay for Inhibitors of Plasmodium falciparum Dd2 growth in vitro; note: nearly all actives have a fitted effect of over 70% in size; details: P. falciparum Dd2 in RBCs, SYBR Green growth, 72 h; series mostly up to 28.7 µM; activity change, negative = inhibition: at the top concentration
Text: Malaria, a parasitic disease spread to humans through the bite of a Plasmodium infected Anopheles mosquito, continues to be a global health burden affecting millions of people, with an estimated 228 million cases and 405,000 deaths in 2018. Concerns about safety and limitations of current antimalarial treatments strongly emphasize the need to develop new therapeutic options. The scarce number of chemotypes and validated drug targets with efficacy against the liver stage, have hindered development of new antimalarials. To address this, a chemoprophylactic drug discovery effort was conducted through a combined phenotypic high-throughput asexual blood stage and liver stage screen, providing a robust foundation to identify liver-stage active lead chemotypes. Compounds were initially screened against Plasmodium falciparum Dd2 strain parasites using a in vitro SYBRGreen-1 based 72 hr proliferation assay to identify novel chemotypes to advance to liver stage assays. NIH/NCATS Early Translation Branch Assay Submitter (PI): Anton Simeonov Ph.D.
[…] Assay Protocol: PROTOCOL TABLE (as described by Inglese et al., 2007) SEQUENCE No. (e.g., 1, 2, 3, etc.); PARAMETER (e.g., Cells, Incubation, Reagent, etc.); VALUE; DESCRIPTION SEQUENCE, Parameter, Description 1; Reagent; 3 uL complete malaria growth medium, 1536 TC treated Black clear bottom plate 2; Controls; 23 nL positive control artesunate (300 nM final) to column 1; Neutral control DMSO to columns 2-4 3; Compound; 23 nL of compounds in dose response concentration (29 uM to 0.5 nM final) 4; Reagent; 5 uL malaria infected red blood cells (2.5% hematocrit final, 0.3% parasitemia 5; Time; 72 hours at 37C (5% O2, 5% CO2, 90% N2; 95% Rh) 6; Reagent; 2 uL lysis buffer/SYBRGreen-1, 25 sec shake immediately following dispense 7; Time; ~16 hours at 37C (5% O2, 5% CO2, 90% N2; 95% Rh) 8; Detector; EnVision (PerkinElmer) bottom read at 485/14nm excitation and 535/25 nm emission NOTES (numbers refer to sequence above): 1; Complete Malaria Growth Media: 1X RPMI-1640 w/L-glutamine, 5.5g/L Albumax II, 367 uM Hypoxanthine, 25 mM HEPES, 0.25% Sodium Bicarbonate, 35 uM Gentamicin sulfate 2; Controls were added using the Kalypsis Pintool (Wako USA) equipped with 1536 pinhead 3; Compounds were added in a 7-point, titration with a high final concentration of 29 uM by Pintool from seven inter-plate titrations of library plates and two DMSO control plates at the beginning and end (see Yasgar et al., 2008). 4; Red blood cells infected with Plasmodium falciparum Dd2 parasites were used. 6; Lysis buffer: 20 mM Tris-HCl, 10 mM EDTA, 0.16% Saponin, 1.6% Triton-X, 10X SYBR Green. REFERENCE: Inglese J, Shamu CE, Guy RK. 2007. Reporting data from high-throughput screening of small-molecule libraries. Nat Chem Biol. doi:10.1038/nchembio0807-438 Yasgar A, Shinn P, Jadhav A, Auld D, Michael S, Zheng W, Austin CP, Inglese J, Simeonov A. 2008. Compound Management for Quantitative High-Throughput Screening. J Lab Autom 13:79-89. doi:10.1016/j.jala.2007.12.004
% is set by controls: 0 for no effect and ±100 for the full control effect; potency is the fitted concentration of half-maximal effect.

Structure (SMILES)	Potency	activity change, negative = inhibition
COc1ccc(NC(=O)c2nnn3c2CN(Cc2cccc(Cl)c2)C(=O)CC3)c(C)c1	2.17 µM (active)	–
Cc1cc(C)n(Cc2ccc(C(=O)N3CCC(c4noc(-c5cccnc5)n4)C3)o2)n1 (stereo not given)	–	5.3%
C1CCC(COCCc2noc(C3CNC3)n2)C1	–	-91.5%
O=c1[nH]c(C2CCN(S(=O)(=O)c3ccc4c(c3)OCCO4)CC2)nc2c1nnn2Cc1ccc(F)cc1	8.41 µM (active)	–
N#Cc1c(N2CCN(c3ccc(F)cc3)CC2)nc(N)c2c(N)nc3c(c12)CC(=O)N3C1CC1	0.668 µM (active)	–
Oc1ccc(Cl)cc1CNCc1cccc2ccccc12	0.842 µM (active)	–
C/C(=N\OCc1cccc(C(=O)O)c1)c1ccc(Cl)cc1	–	6.57%
CC(=O)Nc1ccc(/C(C)=N\NC(=O)c2ccc(-c3ccccc3)cc2)cc1	–	18.3%
NCCn1cc(C(=O)N2CCCC(c3[nH]ncc3Cc3ccccc3)C2)nn1 (stereo not given)	–	35.2%
O=C(CCS(=O)(=O)c1cc(Br)cc2c1N(C(=O)C1CC1)CC2)N1CCN(c2cccc(Cl)c2)CC1	13.3 µM (active)	–
COc1cccc(CN2C(=O)OC3(CCN(Cc4ccccc4OC)CC3)C2(C)c2cccnc2)c1 (stereo not given)	4.73 µM (active)	–
COC(=O)c1cnn(-c2ccc(C(=O)Nc3ccc(OC(F)(F)F)cc3)cc2)c1N	4.73 µM (active)	–
Clc1ccc(NNc2ccnc3cc(Cl)ccc23)cc1	1.5 µM (active)	–
CCc1ccccc1NC(=O)c1cn(C)c(=O)c2ccccc12	–	3.09%
Cc1cc(=O)n(CC(=O)Nc2ccccc2F)c(N2CCc3ccccc3C2)n1	–	-14.7%
Cc1nn(-c2ccc(C(C)C)cc2)c(C)c1[C@@H]1C=C[C@@H](NCc2ccccc2)C1	21.7 µM (active)	–
OCc1cccc(-c2ccc3ncc(Nc4ccc(OCCN5CCCC5)cc4)n3n2)c1	3.44 µM (active)	–
Oc1ccccc1Nc1nc(NCc2ccco2)c2ccccc2n1	2.99 µM (active)	–
CC(C)c1cc(C(=O)NC2CCN(c3ncccc3C#N)CC2)n(C)n1	–	5.19%
CC(=O)N1CCC(Cc2ncc(C)n2CC2CC2)C1 (stereo not given)	–	13.1%
Cc1ccc(NC(=O)N(Cc2ccc3c(c2)OCO3)Cc2cc3cc4c(cc3[nH]c2=O)OCCO4)cc1	6.68 µM (active)	–
CCCCCn1c(=N)n(CC(O)COc2cccc(C)c2)c2ccccc21 (stereo not given)	2.11 µM (active)	–
COC(=O)c1ccc(Nc2ncnc3c2nc2n3CCCC2)cc1	–	-21.5%
O=C(Nc1ccc(Nc2ccncc2)cc1)c1ccc(Nc2ccnc3ccc([N+](=O)[O-])cc23)cc1	0.75 µM (active)	–
COc1ccc(/C=C/C(=O)NCCc2ccc(OC)c(OC)c2)cc1	–	10.2%

Structure (SMILES)	Potency	activity change, negative = inhibition
CNC(=O)c1[nH]nc2c1CCc1cc(OC)ccc1-2	–	-19.9%
COCCN1C(=O)CCC2(CNC(=O)CCc3nc4ccccc4[nH]3)CCCC=C12 (stereo not given)	–	12.1%
CCOC(=O)c1c(C)[nH]c(C(=O)CSc2nnc(C3CC3)n2N)c1C	1.5 µM (active)	–
O=C(NC[C@H]1O[C@@H](CO)[C@@H](O)[C@H]1N1CCN(c2cccc(C(F)(F)F)c2)CC1)c1cccs1	–	-4.61%
O=C(Nc1ccccc1C(F)(F)F)c1cc(-c2ccccc2O)on1	2.99 µM (active)	–
COc1cc(CN2Cc3ccccc3C2)ccc1OCC(O)CN1CCOCC1 (stereo not given)	–	39.4%
COCCN1C(=O)CC[C@]2(C(=O)NCc3ccccc3Cl)CCCC[C@@H]12	–	-5.07%
CCCc1c(C)[nH]c2ccccc2c1=O	7.5 µM (active)	–
CCOC(=O)c1cc(C)n(CC2CCC(C(=O)Nc3cccc(Cl)c3)CC2)c1C (stereo not given)	8.41 µM (active)	–
CCCCC(CC)CNC(=O)CCCCCn1c(=O)[nH]c2ccsc2c1=O (stereo not given)	–	-7.19%
CCOc1cc(C2CC(=O)NC3=C2C(=O)C(C(=O)OC)C(C)C3)cc(Br)c1O (stereo not given)	6.68 µM (active)	–
Cc1ncoc1C(=O)N1CCCCCC1c1nnc(-c2ccccc2)o1 (stereo not given)	–	-8.53%
Cc1ccc(N=Nc2ccc(O)c3ncccc23)cc1	–	62.4%
CCCN1CCN(C(=O)c2cc3c(s2)CCN(C(=O)c2ccc(F)cc2)C3)CC1	–	-26.7%
O=S(=O)(c1ccc(Cl)cc1)N1CCN(C(=S)NCC2CCCO2)CC1 (stereo not given)	1.88 µM (active)	–
CCOc1ccc(C(=O)Nc2cc(C)on2)cc1	–	-10.9%
CC(=O)N1CCc2c(sc3c2c(=O)n(Cc2ccccc2)c(=O)n3CC(=O)NCC2CCCO2)C1 (stereo not given)	–	-20.3%
Cc1nnc([C@H]2CCN(Cc3c[nH]c4ccccc34)C2)o1	–	-16.6% [at 57.5 µM]
CN(Cc1ccc(-c2ccccc2)cc1)C(=O)C1CC1	–	11.1% [at 43.1 µM]
CC(C)NC(=O)N1Cc2[nH]cnc2C[C@H]1C(=O)NCc1ccc(Cl)cc1	–	13.3% [at 43.1 µM]
Cc1ccc(NC(=O)Cn2c(=O)n(-c3ccc(C)cc3)c(=O)c3ccc(C(=O)NCc4ccccc4Cl)cc32)cc1	5.31 µM (active)	–
O=c1cc(-c2cccnc2)oc2c(-c3ccccc3Oc3ccccc3)nccc12	17.2 µM (active)	–
Cc1ccc(C(=O)NN2C(=O)C3C4C=CC(C4)[C@@H]3C2=O)cc1 (stereo not given in full)	–	68.1%
CC(=O)Nc1cc(-c2ccccc2)ccc1O	4.73 µM (active)	–
CCN1c2cc(C(=O)Nc3cccc(Cl)c3)ccc2C(=O)N2CCCCC21 (stereo not given)	–	8.46%
